SENP6 inh: SENP6 protease inhibitors, primary screen, biochemical, luminescence, uHTS | AID 2599, 2010 | inhibition, % at 10 µM | Sentrin-specific protease 6 (Homo sapiens), Q9GZR1 | Recombinant SENP6 catalytic domain, aminoluciferin luminescence | 330,000 tested, 1.8% active;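 active = inhibition above about 50% at the single tested dose, limit read from the data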
SENP8 block-1: human SENP8 protease inhibitors, primary screen, biochemical, fluorescence, Nedd8 protein substrate, uHTS | Sentrin-specific protease 8 (Homo sapiens), Q96LD8 | recombinant SENP8 | inhibition, % at 20 µM | 360,000 tested, 0.64% active | AID 602440, 2012; in the data active = inhibition mostly above about 40%, no sharp cut-off; inactive = mostly below about 27%
Target sequence (Q96LD8 whole entry, looked up): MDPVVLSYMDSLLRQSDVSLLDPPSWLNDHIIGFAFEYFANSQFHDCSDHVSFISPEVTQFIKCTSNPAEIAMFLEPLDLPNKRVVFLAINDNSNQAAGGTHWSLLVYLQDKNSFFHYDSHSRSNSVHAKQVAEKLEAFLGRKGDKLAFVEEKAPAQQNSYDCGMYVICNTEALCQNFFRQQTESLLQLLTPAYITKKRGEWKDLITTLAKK
SENP8 block-2: SENP8 protease inhibitors, primary screen, biochemical, luminescence; purified SENP8, Z-RLRGG-aminoluciferin cleavage; 330,000 tested, 1.2% active; inhibition, % at 10 µM; Sentrin-specific protease 8 (Homo sapiens), Q96LD8; in the data active = inhibition above about 50%
Platelet DG rel: inhibitors of platelet dense granule secretion, primary screen, cell-based, MLPCN, human platelets; human platelet-rich plasma, SFLLRN dense granule ATP release, luminescence; inhibition, %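 (compounds screened at 7.5 µM in platelet-rich plasma)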; 300,000 tested, 0.22% active;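 active = mean replicate score, as percent of positive control, at or above 50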
HSP90 inh: HSP90 inhibitors, primary screen, cell lysate, luminescence; Heat shock protein HSP 90 (rabbit reticulocyte lysate; luciferase refolding); inhibition, % at 5.6 µM; AID 1789, 2009; 290,000 tested, 0.91% active; Rabbit reticulocyte lysate, luciferase refolding luminescence, 3 h;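 active = inhibition above the screen-wide mean plus 3 SD, computed separately per campaign, cut at about 16% in these data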;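 note: inhibitors lower the luminescence because luciferase stays unfolded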
SENP7 inh: SENP7 protease inhibitors, primary screen, biochemical, luminescence, uHTS; Sentrin-specific protease 7 (Homo sapiens), Q9BQF6; recombinant SENP7, Z-RLRGG-aminoluciferin luminescence, 40 min; inhibition, % at 5 µM; 330,000 tested, 1.5% active; AID 434973, 2010;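 active = inhibition above about 50% at the single test dose, limit read from the data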
SENP8 conf: SENP8 protease inhibitors, retest, confirmation, biochemical, luminescence, single concentration. shares compounds with SENP7 inh. inhibition, % at 12.5 µM. 6,200 tested, 40% active. Recombinant SENP8, Z-RLRGG-aminoluciferin luminescence, 60 min;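 active = mean inhibition across replicates above about 50%, limit read from the data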
SENP6 conf: SENP6 protease inhibitors, confirmation, biochemical, luminescence, single concentration; recombinant SENP6, Z-RLRGG-aminoluciferin luminescence; shares compounds with SENP7 inh; 6,200 tested, 58% active; AID 488915, 2010; inhibition, % at 12.5 µM
SENP7 confirm: SENP7 protease inhibitors, retest, confirmation, biochemical, luminescence, single concentration; shares compounds with SENP7 inh; recombinant SENP7, Z-RLRGG-aminoluciferin luminescence, 40 min; inhibition, % at 12.5 µM; 6,200 tested, 69% active
Casp3 SENP sel: caspase-3 protease inhibitors, confirmation, selectivity assay for SENP inhibitor project, biochemical, single concentration; 6,200 tested, 60% active; shares compounds with SENP7 inh; purified caspase-3, Z-DEVD-aminoluciferin luminescence, 60 min; inhibition, % at 12.5 µM; AID 488918, 2010;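 active = mean inhibition above about 50%, limit read from the data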
Target sequence (P42574 28-227 limits assumed): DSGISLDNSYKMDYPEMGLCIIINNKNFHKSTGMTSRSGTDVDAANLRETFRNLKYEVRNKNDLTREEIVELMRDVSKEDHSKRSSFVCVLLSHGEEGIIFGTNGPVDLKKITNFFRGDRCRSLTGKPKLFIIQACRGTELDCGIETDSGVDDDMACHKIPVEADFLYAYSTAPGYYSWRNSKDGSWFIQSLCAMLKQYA
SENP luc ctr: interferes with luciferase luminescence in SENP counter-screen | 6,200 tested, 39% active | inhibition, % at 12.5 µM | Pre-incubated SENP8/Z-RLRGG-aminoluciferin, luciferase luminescence interference | shares compounds with SENP7 inh;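 active = mean inhibition above about 50% when retested at one dose, limit read from the data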
Large screens that a line does not name were inactive (follow-up assays come after a bar, where shown). This is a sample that favours compounds with a hit; in the whole collection about 2.8% have one here.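 Rule for the calls, unless noted: active = mean inhibition above about 50% in the one-dose retest (limit read from the data); inactive = the rest.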

Cc1cccc(C(=O)Nc2scc(-c3ccc(Br)cc3)c2C(=O)O)c1	SENP8 block-2 72 (no result: HSP90 inh) | SENP8 conf inactive | SENP6 conf 54 | SENP7 confirm inactive | Casp3 SENP sel inactive | SENP luc ctr inactive
CCN(c1cccc(C(F)(F)F)c1)S(=O)(=O)c1ccc2c(c1)CCN2C(=O)C1CC1	none
Cn1c(/N=C/c2c[nH]c3ccccc23)nc2ccccc21	SENP6 inh 95.0, SENP8 block-2 94.2, SENP7 inh 93.0 | SENP8 conf 95.8 | SENP6 conf 96.8 | SENP7 confirm 102.9 | Casp3 SENP sel 94.3 | SENP luc ctr inactive
Cc1cnc(C(=O)Nc2ccccc2F)cn1	SENP6 inh 67.7 | SENP8 conf inactive | SENP6 conf inactive | SENP7 confirm 73.8 | Casp3 SENP sel 74.6 | SENP luc ctr inactive
O=C(CN1CCOCC1)N1CCOCC1	none (no result: SENP6 inh, SENP8 block-2, Platelet DG rel, HSP90 inh, SENP7 inh)
COC(=O)c1ccc(CSc2nc3ccccc3[nH]2)o1	none
CN(C)S(=O)(=O)c1ccc(Cl)c(NC(=O)COC(=O)CCC2CCCCC2)c1	none (no result: Platelet DG rel, HSP90 inh)
COc1ccc(CN2C(=O)c3ccccc3C2=O)cc1	none
Cc1[nH]n(-c2ccc([N+](=O)[O-])cc2)c(=O)c1/C=N/N1CCOCC1	SENP6 inh 78.4, SENP7 inh 57.6 | SENP8 conf inactive | SENP6 conf inactive | SENP7 confirm inactive | Casp3 SENP sel inactive | SENP luc ctr inactive
CCc1ccc(-c2csc(NC(=O)C3=COCCO3)n2)cc1	SENP6 inh 60 (no result: Platelet DG rel, HSP90 inh) | SENP8 conf inactive | SENP6 conf inactive | SENP7 confirm 73 | Casp3 SENP sel inactive | SENP luc ctr inactive
CCCCN1C2CCCC1CC(NC(=O)c1ccccc1Cl)C2 (stereo not given)	SENP7 inh 82.6 | SENP8 conf inactive | SENP6 conf inactive | SENP7 confirm inactive | Casp3 SENP sel inactive | SENP luc ctr inactive
[N-]=[N+]=NCC/C=C\C1NS(=O)(=O)OCC1O (stereo not given)	none
O=C(Nc1cccnc1Cl)c1noc2c1CCc1ccccc1-2	SENP7 inh 65.4 | SENP8 conf inactive | SENP6 conf inactive | SENP7 confirm inactive | Casp3 SENP sel inactive | SENP luc ctr inactive
CC1CC(=O)Nc2ccccc2N1C(=O)CSc1ccc2ccccc2n1 (stereo not given)	none (no result: Platelet DG rel, HSP90 inh)
CCOc1ccc(/C=C2\CCC(C3CCCC3)C2=O)cc1 (stereo not given)	SENP7 inh 71 | SENP8 conf inactive | SENP6 conf inactive | SENP7 confirm inactive | Casp3 SENP sel inactive | SENP luc ctr inactive
Cc1ccc(/C=C2\SC(=S)N(CC3CCCO3)C2=O)o1 (stereo not given)	none
Cc1ccc(-c2csc(NC(=O)/C=C/c3ccco3)c2C(=O)O)cc1	SENP6 inh 86, SENP8 block-2 89, SENP7 inh 72 | SENP8 conf 68 | SENP6 conf 97 | SENP7 confirm 101 | Casp3 SENP sel 96 | SENP luc ctr 67
CCc1ccc(-n2ccc(=O)c(C(=O)O)n2)cc1	none
Cc1occc1C(=O)N(Cc1nc(-c2ccccc2)no1)C(C)C	none
CSc1nnc(C)c(/C=C/Nc2ccc(F)cc2F)n1	none
Cc1cc(C(=O)COC(=O)c2ccc[nH]c2=O)c(C)n1-c1ccccc1F	none
C=CCOc1ccc(/C=C/C(=O)OCC(=O)NCC(=O)Nc2c(C)cc(C)cc2C)cc1	none (no result: HSP90 inh)
O=C1/C(=C/c2ccc(F)cc2)CCC1C1CCCC1 (stereo not given)	SENP8 block-2 62, SENP7 inh 62 | SENP8 conf inactive | SENP6 conf inactive | SENP7 confirm inactive | Casp3 SENP sel 54 | SENP luc ctr inactive
O=C(N=C1N=C2C=CC=CN2Cc2ccccc21)c1ccc(S(=O)(=O)N2CCCC2)cc1	none
Cc1cc(C(=O)COc2ccccc2C(N)=O)c(C)n1CC1CCCO1 (stereo not given)	none
CCCCOC(=O)Nc1ccc2c(C)cc(=O)oc2c1	SENP7 inh 62 | SENP8 conf inactive | SENP6 conf inactive | SENP7 confirm 50 | Casp3 SENP sel inactive | SENP luc ctr inactive
Cc1cc(=O)[nH]c(S/C=C/c2ccccc2)n1	SENP6 inh 63.6, SENP8 block-2 76.7, SENP7 inh 90.0 | SENP8 conf 88.7 | SENP6 conf 90.2 | SENP7 confirm 98.4 | Casp3 SENP sel 94.2 | SENP luc ctr 89.2
CC(=O)Nc1ccc2oc(-c3cc(F)c(F)cc3Cl)nc2c1	SENP7 inh 67.2 | SENP8 conf inactive | SENP6 conf inactive | SENP7 confirm inactive | Casp3 SENP sel inactive | SENP luc ctr inactive
O=C(Nc1cccc(C(=O)O)c1)/C(=C\c1ccccc1)NC(=O)c1ccco1	none (no result: SENP6 inh, SENP8 block-2, Platelet DG rel, HSP90 inh, SENP7 inh)
O=C(O)CCC(C(=O)O)N1C(=O)C2C3CCC(C3)C2C1=O (stereo not given)	none (no result: SENP6 inh, SENP8 block-2, Platelet DG rel, HSP90 inh, SENP7 inh)
O=C(CNC(=O)c1ccccc1F)c1ccccc1	SENP6 inh 53.7, SENP7 inh 50.6 | SENP8 conf inactive | SENP6 conf inactive | SENP7 confirm 80.9 | Casp3 SENP sel 79.0 | SENP luc ctr 53.1
Cc1ccc(Nc2nc(-c3ccccc3)cs2)nc1	SENP8 block-2 91.1, SENP7 inh 88.8 | SENP8 conf 84.6 | SENP6 conf 96.6 | SENP7 confirm 102.5 | Casp3 SENP sel 84.0 | SENP luc ctr 71.9
CCOc1ccccc1NC(=O)C1CCCN(S(=O)(=O)c2ccc3c(c2)C(C)(C)C(=O)N3C)C1 (stereo not given)	none
